Source: PubChem BioAssay (Sanford-Burnham Center for Chemical Genomics)
CF NFkB inh – inhibitors of PAF-induced NF-kB signaling, primary screen, cell-based, GFP fluorescence, uHTS; KKLEB NF-kB-GFP reporter, GFP fluorescence overnight; inhibition, % at 5 µM; 360,000 tested, 0.86% active;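 active means at least 50% inhibition at 5 µM, scaled per plate between neutral and stimulator controls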;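 further: PAF is a Pseudomonas aeruginosa culture filtrate used as stimulus; plate controls were PAF-stimulated DMSO wells for no effect and unstimulated DMSO wells for full effect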
TWEAK Fn14 block – inhibitors of TWEAK-Fn14 signaling, primary screen, luciferase reporter cells, uHTS. TWEAK-stimulated Fn14 reporter cells, luciferase luminescence, 8 h. inhibition, % at 10 µM. 360,000 tested, 2% active. AID 1159606, 2016; in the data active means inhibition above about 50%
TROY signal inh – inhibitors of TROY-driven NF-kB signaling, primary screen, Q293 LMP1-TROYcd cells, NF-kB luciferase, uHTS; Q293 LMP1-TROYcd NF-kB luciferase reporter, 4 h; inhibition, % at 10 µM; 360,000 tested, 0.98% active;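 active means compounds whose plate-normalised and pattern-corrected inhibition of the luciferase reporter signal at the single screening dose is 50% or more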
KKLEB cytotox – cytotoxicity in KKLEB CF airway cells, primary screen, cytotoxicity control for CF NF-kB inhibitor project, cell-based, uHTS, fluorescence assay plates | KKLEB CF airway cells viability, ATPlite luminescence, overnight; active compounds read low; cells stimulated with P. aeruginosa culture filtrate | activity change (cytotoxicity), % at 5 µM | 360,000 tested, 0.36% active | AID 602141, 2011;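 active means corrected activity change at or below -50% at 5 µM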
HIF-2a block – HIF-2a reporter inhibitors, primary screen, luminescence, 786-0 RCC cells; 360,000 tested, 0.72% active; inhibition, % at 18.8 µM; AID 624352, 2012; 786-0 RCC cells HIF-2a reporter, luciferase luminescence, overnight;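 active means inhibition of the luminescence signal of 40% or more relative to plate controls, in a single-dose primary screen at 18.75 µM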
Peg3 promoter – Peg3 promoter-driven luciferase inhibitors, primary screen, cell-based, HeLa, luciferase luminescence | HeLa PEG-Prom luciferase reporter, overnight | inhibition, % at 20 µM | 360,000 tested, 1.7% active | AID 588405, 2011;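 active means inhibition of at least 50% at 20 µM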
The depositor's hits bear a star. An excerpt weighted towards active compounds, which were near 4% of everything screened.

Results for CN(C)S(=O)(=O)Oc1ccc(C(=O)Nc2cccc(Cl)c2)cc1 ?
CF NFkB inh: 9; TWEAK Fn14 block: -51; TROY signal inh: -38; KKLEB cytotox: 7; HIF-2a block: -203; Peg3 promoter: -258

Results for CCOC(=O)c1cc2c(=Cc3ccc(N(C)C)cc3)c3ccccc3n2[n+]1C ?
CF NFkB inh: -21; TWEAK Fn14 block: 7; TROY signal inh: 27; KKLEB cytotox: -8; HIF-2a block: -52; Peg3 promoter: 47

What do the screens show for `CCOc1ccc(C(C(=O)NCC2CCCO2)N(C(=O)c2snc(C(N)=O)c2N)c2ccccc2F)cc1` (centres undefined)?
CF NFkB inh: 6; TWEAK Fn14 block: 57*; TROY signal inh: 15; KKLEB cytotox: -10; HIF-2a block: 13; Peg3 promoter: 23

Results for O=C1C2CC=CCC2C(=O)N1c1ccc(NCCc2ccc(O)cc2)c([N+](=O)[O-])c1 (centres undefined) ?
CF NFkB inh: 18; TWEAK Fn14 block: 57*; TROY signal inh: 1; KKLEB cytotox: -8; HIF-2a block: -57; Peg3 promoter: -32

What do the screens show for `Cc1ccccc1NC1=C(C(=O)c2ccccc2)N(C)S(=O)(=O)c2ccccc21`?
CF NFkB inh: -6; TWEAK Fn14 block: 20; TROY signal inh: 17; KKLEB cytotox: 0; HIF-2a block: 12; Peg3 promoter: 10

How did COCCC1CCCCN1C(=O)c1cc(COc2ccc(C)nc2)on1 (centres undefined) do in these assays?
CF NFkB inh: 69*; TWEAK Fn14 block: 2; TROY signal inh: -15; KKLEB cytotox: -95*; HIF-2a block: -65; Peg3 promoter: -53

What do the screens show for `O=c1nc2s/c(=C\c3ccc(-c4ccccc4[N+](=O)[O-])o3)c(=O)n2nc1-c1ccccc1`?
CF NFkB inh: 6; TWEAK Fn14 block: 57*; TROY signal inh: 42; KKLEB cytotox: -5; HIF-2a block: 5; Peg3 promoter: 2

Results for O=C(c1ccccc1)N1CCC(c2nc(-c3ccc(S(=O)(=O)N4CCOCC4)cc3)no2)CC1 ?
CF NFkB inh: 1; TWEAK Fn14 block: 62*; KKLEB cytotox: 2; HIF-2a block: 4; Peg3 promoter: 26

How did Cc1cc(N2CCN(S(=O)(=O)c3ccc(Cl)c(Cl)c3)CC2)c2ccccc2n1 do in these assays?
CF NFkB inh: 2; TWEAK Fn14 block: 15; TROY signal inh: 20; KKLEB cytotox: -3; HIF-2a block: 10; Peg3 promoter: 29

Results for CCc1ccc(C(=O)COC(=O)CNC(=O)C2CCCCC2)cc1 ?
CF NFkB inh: 14; TWEAK Fn14 block: 66*; TROY signal inh: 76*; KKLEB cytotox: -6; HIF-2a block: -42; Peg3 promoter: -67

What do the screens show for `O=C(CCN1C(=O)/C(=C/c2ccccc2Cl)SC1=S)Nc1cccnc1`?
CF NFkB inh: -34; TWEAK Fn14 block: -8; TROY signal inh: 57*; KKLEB cytotox: 1; HIF-2a block: -19; Peg3 promoter: -29

How did Cc1ccc(Nc2nc(-c3c(C)nc4ccccn34)cs2)cc1 do in these assays?
CF NFkB inh: 33; TWEAK Fn14 block: 95*; TROY signal inh: 59*; KKLEB cytotox: -20; HIF-2a block: -97; Peg3 promoter: -12

Results for CCC1CCCCN1CCCNC(=O)c1cn(CC)c2ccc(S(=O)(=O)N3CCc4ccccc4C3)cc2c1=O (centres undefined) ?
CF NFkB inh: 4; TWEAK Fn14 block: -6; TROY signal inh: 3; KKLEB cytotox: 3; HIF-2a block: 17; Peg3 promoter: 77*

Results for CC1CCN(CCC(=O)NN)CC1 ?
CF NFkB inh: 27; TWEAK Fn14 block: 17; TROY signal inh: 7; KKLEB cytotox: -16; HIF-2a block: 20; Peg3 promoter: 2

What do the screens show for `Cc1ccc(C(=O)COC(=O)CN2C(=O)C3C4CC(C(Br)C4Br)C3C2=O)cc1` (centres undefined)?
CF NFkB inh: -11; TWEAK Fn14 block: 8; TROY signal inh: -16; KKLEB cytotox: 8; HIF-2a block: 3; Peg3 promoter: 10

Results for COc1ccccc1CCNC(=O)CSc1nc(=O)[nH]c2c1CCC2 ?
CF NFkB inh: -10; TWEAK Fn14 block: 2; TROY signal inh: -51; KKLEB cytotox: 10; HIF-2a block: 5; Peg3 promoter: 13
